Key:
Type in all cases: functional
[1] = target: Solute carrier family 2, facilitated glucose transporter member 1 (Homo sapiens) (UniProt P11166); assay: ST_JUDE_LEISH: Cytotoxicity at 2uM final concentration against transgenic Leishmania Mexicana promastigotes LmGLUT1 that are glucose transport deficient and complemented with the human glucose transporter GLUT1. Activity is measured by DNA content using SYBR green in vitro
[2] = target: Hexose transporter 1 (Plasmodium falciparum) (UniProt O97467); assay: ST_JUDE_LEISH: Cytotoxicity at 2uM final concentration against transgenic Leishmania Mexicana promastigotes LmPfHT that are glucose transport deficient and complemented with the Plasmodium falciparum hexose transporter. Activity is measured by DNA content using SYBR green in vitro
[3] = target: Glucose transporter (Leishmania mexicana) (UniProt O61059); assay: ST_JUDE_LEISH: Cytotoxicity at 2uM final concentration against transgenic Leishmania Mexicana promastigotes LmGT2 that are glucose transport deficient and complemented with the L. Mexicana glucose transporter 2. Activity is measured by DNA content using SYBR green in vitro

Chain of Solute carrier family 2, facilitated glucose transporter member 1 (Homo sapiens) (P11166 whole entry): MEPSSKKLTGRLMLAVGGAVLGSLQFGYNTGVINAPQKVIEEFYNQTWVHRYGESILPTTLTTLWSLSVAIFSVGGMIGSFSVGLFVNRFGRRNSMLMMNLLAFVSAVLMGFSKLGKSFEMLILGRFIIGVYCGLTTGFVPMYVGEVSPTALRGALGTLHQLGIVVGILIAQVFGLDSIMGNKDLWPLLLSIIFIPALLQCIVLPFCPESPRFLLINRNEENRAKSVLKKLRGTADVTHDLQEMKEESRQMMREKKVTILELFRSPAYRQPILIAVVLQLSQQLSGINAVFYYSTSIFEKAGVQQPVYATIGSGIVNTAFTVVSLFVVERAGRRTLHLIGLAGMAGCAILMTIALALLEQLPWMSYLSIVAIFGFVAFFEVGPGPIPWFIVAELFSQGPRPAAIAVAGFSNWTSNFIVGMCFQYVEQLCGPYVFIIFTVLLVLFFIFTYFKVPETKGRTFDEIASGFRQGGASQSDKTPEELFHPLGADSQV

| SMILES | inhibition [1] [%] | inhibition [2] [%] | inhibition [3] [%] |
| --- | --- | --- | --- |
| CN(C(=O)C1(c2ccc(Cl)cc2)CC1)C1CCN(CCCCCNC(=O)/C=C/c2ccc(Cl)c(Cl)c2)CC1 | 0.14 | -0.37 | 4.56 |
| CC1CN(c2cnn(C/C=C/c3ccc(NC(=O)c4ccc([N+](=O)[O-])cc4)cc3)c(=O)c2Cl)CC(C)N1 (stereo unspecified) | -0.1 | 1.74 | 0.18 |
| CO/C(=C\C=C\c1cc2cc(Cl)c(Cl)cc2[nH]1)C(=O)NCCCN1CCN(c2cccc(CCO)c2)CC1 | -0.14 | 1.35 | -0.1 |
| Cc1cc(C(F)(F)F)n2nc(C(=O)N(Cc3cncn3Cc3ccccc3F)CC3CC3)cc2n1 | -1.46 | -0.8 | -0.18 |
| CC(C)(C)CCN1CCC(CNC(=O)c2cc(-c3cccc(Cl)c3)cs2)C1 (stereo unspecified) | 0.6 | -0.8 | -1.21 |
| COc1cc(Nc2ncc3c(C)nc(-c4cc5ccccc5[nH]4)n3n2)cc(OC)c1OC | 4.94 | 5.87 | 2.06 |
| CC1CN(Cc2ccccc2)CCN1c1ccc(NC(=O)c2cccs2)cc1 (stereo unspecified) | 10.9 | 12.3 | 10.8 |
| COc1cccc2cc(C(=O)N[C@@H](CC(C)C)C(=O)N[C@H](/C=N/NC(=O)OC(C)(C)C)CC(=O)OC(C)(C)C)oc12 | 4.66 | 6.98 | 3.63 |
| CC[C@H](C)CNC(=O)c1cncc(-c2ccc(CNCC3CNCCCO3)cc2)c1 (stereo partly specified) | -1.56 | -2.12 | -0.99 |
| COc1ccc2cc(-c3nc(-c4c(Cl)cccc4Cl)[nH]c3-c3ccnc(NCCC4CCCN4C)c3)ccc2c1 (stereo unspecified) | 29.7 | 12.8 | 8.98 |
| CCNC(=O)N1CCN(c2nc(-c3ccccc3)nc(COC)c2Cc2ccc(C)cc2)CC1 | 4.13 | -1.41 | 3.78 |
| Cc1c(Cl)cccc1S(=O)(=O)Nc1ccc(CCN2CCC(N)CC2)cc1 | -2.63 | -0.88 | -2.13 |
| Cc1cc(C)cc(-n2c(C)cc(/C=C3\SC(=Nc4ccc(Cl)cc4)NC3=O)c2C)c1 | 5.26 | 7.1 | 1.22 |
| O=C(C=Cc1ccc(Cl)c(Cl)c1)NCCCCCN1CCCC(CCCNC(=O)c2sc3ccccc3c2Cl)C1 (stereo unspecified) | 2.3 | 1.22 | -0.49 |
| c1cc(CNCC2CCCO2)cc(-c2ccc(-c3nc4ccccc4[nH]3)s2)c1 (stereo unspecified) | 0.61 | -3.37 | -0.92 |
| COc1ccccc1/C=C/C(=O)NC1CCC(CCN2CCc3ccc(-c4cc(C)no4)cc3CC2)CC1 (stereo unspecified) | 3.11 | 1.2 | 9.56 |
| COc1ccc(-c2cccc(NC(=O)c3ccc(C#N)cc3)c2)cc1CNC(C)C | 8.59 | 6.99 | 8.32 |
| CN1CC=C(c2csc3ccc(NC(=O)Nc4ccc(-c5ccncc5)c5ccccc45)cc23)CC1 | 3.83 | 3.39 | -1.21 |
| CC(=O)Nc1cccc(/C=C/C(=O)N2CCC(N3CCCCC3)CC2)c1 | 2.23 | 1.03 | 5.39 |
| N#Cc1ccc(CN2CCC(Oc3ccc(NC(=O)c4ccco4)cc3Cl)C2)cc1 (stereo unspecified) | 3.53 | 0.89 | -0.68 |
| C=CCOC(=O)N1CCC(CNCc2cccc(-c3cccc(-c4nc5cccc(C)c5[nH]4)c3)c2)C1 (stereo unspecified) | 3.47 | 1.88 | 7.29 |
| COc1ccc2nccc([C@@H](O)CN3CCC(NCc4nc5c(C#N)cccc5[nH]4)CC3)c2c1 | 3.6 | 3.33 | 3.84 |
| O=C(NC1CC1)c1ccc(N2CCOc3ccc(Cl)cc32)s1 | 2.19 | 1 | 1.54 |
| COc1cccc(-c2ccc(NC(=O)C3CCCN(Cc4cccc(OC)c4O)C3)cc2)c1 (stereo unspecified) | 3.21 | 2.29 | -0.64 |

| SMILES | inhibition [1] [%] | inhibition [2] [%] | inhibition [3] [%] |
| --- | --- | --- | --- |
| Nc1nc(N)c2c(Oc3ccc(Cl)c(Cl)c3)cccc2n1 | 0.48 | -0.05 | -3.94 |
| CCc1cn2c3c(cc(C(=O)N[C@@H](Cc4ccccc4)[C@H](O)CNC4CCOCC4)cc13)N(CC(F)(F)F)S(=O)(=O)CC2 | 2.22 | 2.72 | 0.88 |
| COc1ccc(Nc2nc(NN=Cc3cc(Br)c(O)cc3O)nc(Nc3ccc([N+](=O)[O-])cc3)n2)cc1 | 0.58 | 0.96 | 1.09 |
| CCNC[C@H]1CCCN1CCOc1ccc(-n2cnc3cc(-c4ccc(Cl)cc4)sc3c2=O)cc1OC | -0.44 | -1.99 | -2.28 |
| Cc1cc(N[C@@H](Cc2ccccc2)C(=O)NCCOc2ccccc2)nc(NCc2ccccc2C)n1 | 7.28 | 7.01 | 4.21 |
| CCn1c2ccccc2c2cc(Cc3cnc(N)nc3N)ccc21 | 9.49 | 8.51 | 3.47 |
| CCCc1cccc(OC)c1OCCCON1C(N)=NC(N)=NC1(C)C | -2.03 | -0.29 | 0.81 |
| CCCC(CC)n1ccc2c3c(N)nc(N)nc3ccc21 (stereo unspecified) | 70.5 | 76.3 | 57.8 |
| Cc1ccc(-c2cnc3[nH]cc(-c4ccc(C(=O)O)c(C)c4)c3c2)cc1C | 1.15 | 1.14 | 1.64 |
| O=C(Nc1cccc(-c2nn3ncccc3c2-c2ccnc(Nc3ccccc3)n2)c1)c1c(F)cccc1F | 3.26 | 11 | 2.04 |
| Brc1ccsc1-c1nc(NC2CCN(Cc3ccccc3)CC2)no1 | -0.23 | 5.86 | -0.38 |
| O=C(Nc1ccccc1)Nc1cccc(-c2ccc(-c3nc4cc(C(F)(F)F)ccc4[nH]3)cc2)c1 | 4.43 | 4.53 | 5.45 |
| CN1CCCN(c2ccnc3cc4c(cc23)N(C(=O)c2ccc(Cl)cc2)CC4)CC1 | 13.4 | 12.5 | 16.1 |
| COc1c(C2CCN(CCCCNC(=O)c3ccc(NC(=O)c4ccc(C#N)cc4)cc3)CC2)ccc2c1CCCC2 | 1.73 | 0.65 | 0.9 |
| Cc1c(Cl)ccc2c(C(=O)Nc3ccncc3)cc(-c3cccnc3)nc12 | -4.52 | -2.06 | -2.1 |
| Cc1ccccc1NC(=O)C1CSCN1C(=O)OCc1ccccc1 (stereo unspecified) | -1.39 | -0.23 | -0.28 |
| COc1ccccc1Nc1nc(C)cc(NCc2ccc(-n3ccnc3)cc2)n1 | 8.92 | 7.52 | 3.48 |
| COc1ccc2nccc(N3CCN(CCNCc4ccc5c(n4)NC(=O)CS5)CC3)c2c1 | 1.43 | 0.73 | 0.44 |
| COc1ccc2nccc([C@@H](O)CN3CCC(NCc4cn5cc(F)ccc5n4)CC3)c2c1 | 2.06 | 2.19 | -0.13 |
| O=C(Nc1cccc(-c2nc3ccccc3s2)c1)c1ccccc1[N+](=O)[O-] | 0.94 | -0.02 | -0.15 |
| CC1CN(c2cnn(Cc3cccc(NC(=O)Nc4cccc(C(F)(F)F)c4)c3)c(=O)c2Cl)CC(C)N1 (stereo unspecified) | 10.7 | 8.17 | 7.73 |
| O=C(Cc1cccs1)NCC(c1ccccc1Cl)c1c[nH]c2ccccc12 (stereo unspecified) | 2.89 | 0.74 | 1.14 |
| CCC(Cc1cnc2nc(N)nc(N)c2n1)c1ccc(C(=O)O)cc1 (stereo unspecified) | 1.41 | 1.88 | 2.49 |

Reference: ChEMBL document CHEMBL3433997, “St. Jude Leishmania screening dataset” (2016)
